Laboratory results from PubChem BioAssay (EPA / NIEHS).
Inconclusive results are not listed. Calls of active or inactive are those of the source. The calls were made as follows, unless noted: active = hit-call score of the fitted dose curve at least 0.9, where 1 is the maximum; inactive = score below 0.9.

Columns and labels:
[1] = TOX21_TR_RXR_BLA_Antagonist_Followup_viability: Viability Assessment in the Tox21 Thyroid Hormone Receptor beta Retinoid X Receptor alpha (RXRa) Antagonism Beta-lactamase (BLA) Follow-Up Assay (AID 2283979; active = hit-call score of the fitted dose curve at least 0.9, where 1 is the maximum)
Procedure, shortened: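 RXRa-bla HEK293T cells (2,500/well, phenol red-free DMEM, 2% charcoal-stripped FBS) were attached 5 h, then exposed to compounds at 11 concentrations in triplicate for 16 h at 37C. Viability measured by CellTiter-Glo ATP luminescence, bidirectional fitting versus DMSO.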

[2] = CCTE_Harrill_HTTr_Viability_DMEM_6hr: (Pilot) CCTE's 6-hour Cell Viability Assessment for the High-Throughput Transcriptomics (HTTr) Platform, in MCF-7 cells cultured in DMEM + 10% fetal bovine serum, Harrill Lab (AID 2283973)
Procedure, shortened: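 Propidium iodide uptake imaged by high-content analysis after six hours of chemical treatment in an eight-concentration series. Cells: MCF-7 grown in DMEM with 10% fetal bovine serum; DMSO as baseline.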

[3] = CCTE_Harrill_HTTr_Viability_DMEM_12hr: (Pilot) CCTE's 12-hour Cell Viability Assessment for the High-Throughput Transcriptomics (HTTr) Platform, in MCF-7 cells cultured in DMEM + 10% fetal bovine serum, Harrill Lab (AID 2283974)
Procedure, shortened: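 Propidium iodide dye exclusion imaged by high-content microscopy after 12 h chemical exposure (eight concentrations) of MCF-7 cells grown in DMEM plus 10% FBS; values fitted in both directions relative to DMSO.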

[4] = CCTE_Harrill_HTTr_Viability_DMEM_24hr: (Pilot) CCTE's 24-hour Cell Viability Assessment for the High-Throughput Transcriptomics (HTTr) Platform, in MCF-7 cells cultured in DMEM + 10% fetal bovine serum, Harrill Lab (AID 2283975)
Procedure, shortened: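 Pilot study: propidium iodide dye exclusion, imaged by high content microscopy, after 24 h compound exposure (eight concentrations) in MCF-7 cultured in DMEM + 10% fetal bovine serum; DMSO served as negative control and baseline.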

[5] = CCTE_Harrill_HTTr_Viability_PRF_DMEM_6hr: (Pilot) CCTE's 6-hour Cell Viability Assessment for the High-Throughput Transcriptomics (HTTr) Platform, in MCF-7 cells cultured phenol red-free DMEM + 10% charcoal-stripped fetal bovine serum, Harrill Lab (AID 2283976)
Procedure, shortened: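 Membrane integrity by high-content imaging of propidium iodide uptake, six hours after dosing with eight concentrations. Cells: MCF-7 grown in phenol red-free DMEM plus 10% charcoal-stripped serum; DMSO serves as baseline for bidirectional fits.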

[6] = CCTE_Harrill_HTTr_Viability_PRF_DMEM_12hr: (Pilot) CCTE's 12-hour Cell Viability Assessment for the High-Throughput Transcriptomics (HTTr) Platform, in MCF-7 cells cultured in phenol red-free DMEM + 10% charcoal-stripped fetal bovine serum, Harrill Lab (AID 2283977)
Procedure, shortened: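 Membrane integrity was scored via propidium iodide dye exclusion imaging, fitted in both directions relative to DMSO. Compounds ran as eight-point dilutions for 12 hours on MCF-7 grown in phenol red-free DMEM plus 10% charcoal-stripped serum.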

[7] = CCTE_Harrill_HTTr_Viability_PRF_DMEM_24hr: (Pilot) CCTE's 24-hour Cell Viability Assessment for the High-Throughput Transcriptomics (HTTr) Platform, in MCF-7 cells cultured in phenol red-free DMEM + 10% charcoal-stripped fetal bovine serum, Harrill Lab (AID 2283980)
Description: This is a cell-based assay that evaluates cell viability using high content imaging to evaluate membrane integrity using propidium iodide dye exclusion in a 384 well format.One of seven assay components measured from the CCTE_Harrill_HTTr_Viability assay. This was part of a pilot experiment. This is a cell-based assay that evaluates cell viability in MCF-7 cells cultured in phenol red-free DMEM + 10% charcoal-stripped fetal bovine serum. High content imaging is used to evaluate membrane integrity using propidium iodide dye exclusion. Measurements are taken at 24 hours after chemical dosing in 384-well format.The assay component endpoint CCTE_Harrill_HTTr_Viability_PRF_DMEM_24hr was analyzed with bidirectional fitting relation to DMSO as the negative control and baseline of activity. Using a type of viability reporter to understand changes in cytotoxicity, gain-of-signal activity can be used to evaluate membrane integrity using propidium iodide dye exclusion. To generalize the intended target to other relatable targets, this assay endpoint is annotated to cell cycle, where the subfamily is cytotoxicity.
Chemicals were tested in MCF7 cells in an eight point dilution series with a twenty-four hour exposure duration.

[8] = CCTE_Harrill_HTTr_Apoptosis_DMEM_6hr: (Pilot) CCTE's 6-hour Apoptosis Assessment for the High-Throughput Transcriptomics (HTTr) Platform, in MCF-7 cells cultured in DMEM + 10% fetal bovine serum, Harrill Lab (AID 2283981)
Procedure, shortened: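 MCF-7 cells grown in DMEM + 10% FBS were exposed for 6 hours to an eight-point dilution series. CellEvent Caspase 3/7 Green signal was imaged; activity fitted bidirectionally against DMSO.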

[9] = CCTE_Harrill_HTTr_Apoptosis_DMEM_12hr: (Pilot) CCTE's 12-hour Apoptosis Assessment for the High-Throughput Transcriptomics (HTTr) Platform, in MCF-7 cells cultured in DMEM + 10% fetal bovine serum, Harrill Lab (AID 2283982)
Procedure, shortened: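 Caspase-3/7 activity was measured by high-content imaging (CellEvent Caspase 3/7 Green) after a 12-hour exposure of MCF-7 cells grown in DMEM with 10% FBS. Eight-point concentration series, fitted bidirectionally against vehicle.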

[10] = CCTE_Harrill_HTTr_Apoptosis_DMEM_24hr: (Pilot) CCTE's 24-hour Apoptosis Assessment for the High-Throughput Transcriptomics (HTTr) Platform, in MCF-7 cells cultured in DMEM + 10% fetal bovine serum, Harrill Lab (AID 2283983)
Procedure, shortened: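 Caspase-3/7 activity read by high-content imaging (CellEvent Green reagent) 24 h after dosing. MCF-7 cells grown in DMEM with 10% FBS received an eight-point concentration series; fits were bidirectional versus DMSO.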

Measured: outcome

CC(C)c1cccc(C(C)C)c1N1C(=O)c2ccc(O)cc2C1=O
inactive: [1]

CCC(C)(C)C(=O)O[C@H]1C[C@@H](C)C=C2C=C[C@H](C)[C@H](CC[C@@H]3C[C@@H](O)CC(=O)O3)[C@H]21
inactive: [2] | [3] | [4] | [5] | [6] | [7] | [8] | [9] | [10]

CC[C@H](C)C(=O)O[C@H]1C[C@@H](C)C=C2C=C[C@H](C)[C@H](CC[C@@H]3C[C@@H](O)CC(=O)O3)[C@H]21
inactive: [2] | [3] | [4] | [5] | [6] | [7] | [8] | [9] | [10]
